Data on 59 molecules can be found in PMC4336329 (PLoS ONE, 2015).

About 14,000 (4.5%) of roughly 310,000 compounds showed an effect of 50% or more. Effects have a minus sign here. For the sample, strong results were picked, then their nearest neighbours and some compounds at random.
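Note: peak tail current of the secondary pulse compared with the same well before compound.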

In the assay the target is human ether-à-go-go-related gene (hERG) potassium channel (human, UniProt Q12809). Put plainly: primary screen, population patch clamp on CHO cells stably expressing hERG; higher = less effect of the substance.
Chain of human ether-à-go-go-related gene (hERG) potassium channel (Q12809 whole entry, looked up): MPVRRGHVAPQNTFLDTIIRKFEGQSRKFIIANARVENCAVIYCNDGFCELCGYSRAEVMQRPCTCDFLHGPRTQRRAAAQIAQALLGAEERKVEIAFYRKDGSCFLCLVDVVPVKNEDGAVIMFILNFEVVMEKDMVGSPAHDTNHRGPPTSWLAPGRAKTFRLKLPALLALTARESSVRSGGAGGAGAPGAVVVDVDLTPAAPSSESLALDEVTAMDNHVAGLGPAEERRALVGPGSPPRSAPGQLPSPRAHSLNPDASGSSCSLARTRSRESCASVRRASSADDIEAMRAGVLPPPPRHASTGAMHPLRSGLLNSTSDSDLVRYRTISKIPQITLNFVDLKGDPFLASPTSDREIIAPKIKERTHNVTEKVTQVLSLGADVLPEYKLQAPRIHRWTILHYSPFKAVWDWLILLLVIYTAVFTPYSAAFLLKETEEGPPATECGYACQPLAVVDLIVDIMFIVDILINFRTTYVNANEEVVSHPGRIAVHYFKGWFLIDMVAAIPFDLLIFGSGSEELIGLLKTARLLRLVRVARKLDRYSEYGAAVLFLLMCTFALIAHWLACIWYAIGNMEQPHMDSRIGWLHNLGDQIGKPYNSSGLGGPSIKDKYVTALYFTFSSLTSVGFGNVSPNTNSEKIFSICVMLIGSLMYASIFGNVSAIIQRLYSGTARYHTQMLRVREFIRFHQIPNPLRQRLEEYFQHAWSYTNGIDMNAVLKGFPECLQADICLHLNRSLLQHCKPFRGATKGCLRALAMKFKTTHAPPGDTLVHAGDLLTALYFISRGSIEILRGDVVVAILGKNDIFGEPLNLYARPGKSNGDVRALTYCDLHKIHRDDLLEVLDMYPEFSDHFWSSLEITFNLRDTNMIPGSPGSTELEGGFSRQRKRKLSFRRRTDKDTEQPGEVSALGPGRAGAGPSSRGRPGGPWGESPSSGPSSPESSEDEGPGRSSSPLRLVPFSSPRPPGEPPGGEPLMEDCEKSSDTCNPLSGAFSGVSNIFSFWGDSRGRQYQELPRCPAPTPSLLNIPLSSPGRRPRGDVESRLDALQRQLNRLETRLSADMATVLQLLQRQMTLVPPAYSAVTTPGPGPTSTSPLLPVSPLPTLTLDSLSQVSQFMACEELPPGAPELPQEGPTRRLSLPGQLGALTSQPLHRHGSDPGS
For the molecule `Cc1cccc(C)c1NC(=O)C(=O)NCCOc1ccc(Cl)cc1`, the “hERG current change (%, negative = inhibition) at 10uM” value was determined as -26%.

Take `CCOC(=O)Nc1ccc2c(c1)N(C(=O)N1CCN(C)CC1)c1ccccc1S2.Cl`: the “hERG current change (%, negative = inhibition) at 10uM” value was -46%.

Take `Clc1ccc(-c2nc(/C=N/N3CCOCC3)c3ccccn23)cc1`: the “hERG current change (%, negative = inhibition) at 10uM” value was -5.18%.

Turning to `N/C(=N\N=C\c1ccnc2ccccc12)SC1CC(=O)N(c2ccc(Br)cc2)C1=O` (centres unmarked), the “hERG current change (%, negative = inhibition) at 10uM” value was determined as 0.637%.

For the molecule `O=C(CN1CCCC1)Nc1ccccc1Sc1ccc(Cl)cc1`, the “hERG current change (%, negative = inhibition) at 10uM” value is recorded as -31.1%.

For `COC(=O)c1c(SCC(=O)NC2CCCCC2)[nH]c2ccccc2c1=O`, the “hERG current change (%, negative = inhibition) at 10uM” value is listed as -0.717%.

`CCCc1cc(=O)oc2c3c(cc(OCC(=O)NCCN4CCOCC4)c12)OC(C)(C)CC3`: the “hERG current change (%, negative = inhibition) at 10uM” value amounted to -18.3%.

In the case of `CCc1ccc(NC(=O)CSc2nnnn2-c2cccnc2)cc1`, the “hERG current change (%, negative = inhibition) at 10uM” value is on record as -15.4%.

For `CCOc1ccc(S(=O)(=O)Nc2ccc(C(=O)NCC3(N4CCCCC4)CCCCC3)cc2)cc1`, the “hERG current change (%, negative = inhibition) at 10uM” value is listed as -45.8%.

Regarding `COc1ccc(S(=O)(=O)N(CC(=O)N2CCOCC2)c2cc(Cl)ccc2OC)cc1OC`, the “hERG current change (%, negative = inhibition) at 10uM” value is -16.6%.

With `N/C(=N\OC(=O)CCC1CCCC1)c1cccc([N+](=O)[O-])c1`, the “hERG current change (%, negative = inhibition) at 10uM” value is listed as -70.4%.

Turning to `O=C(Nc1ccc(S(=O)(=O)Nc2ccccn2)cc1)c1ccc(Cl)cc1Cl`, the “hERG current change (%, negative = inhibition) at 10uM” value is recorded as 2.92%.

As to `c1ccc(CCNc2ncnc3ccccc23)cc1`, the “hERG current change (%, negative = inhibition) at 10uM” value is -43.2%.

Turning to `CN1c2ccccc2Oc2nnc(Cl)cc21`, the “hERG current change (%, negative = inhibition) at 10uM” value is recorded as -5.87%.

`O=C(CN1C(=O)C2(OCCO2)c2ccccc21)c1ccc(F)cc1`: the “hERG current change (%, negative = inhibition) at 10uM” value is on record as 2.09%.

In the case of `CCC(c1nnnn1CCOC)N1CCN(c2nc3ccccc3s2)CC1` (centres unmarked), the “hERG current change (%, negative = inhibition) at 10uM” value came to -34.7%.

As for `O=C(Nc1nnc(SCC(=O)N2CCOCC2)s1)C1CC(=O)N(c2ccc(F)cc2)C1` (centres unmarked), the “hERG current change (%, negative = inhibition) at 10uM” value was 15%.

As for `Cc1ccc(S(=O)(=O)N2CCN(c3nccnc3C#N)CC2)cc1`, the “hERG current change (%, negative = inhibition) at 10uM” value is -54.8%.

As for `O=C(Nc1ccccc1N1CCCCC1)C1CCN(C(=O)c2ccc(Cl)cc2)CC1`, the “hERG current change (%, negative = inhibition) at 10uM” value was -69.9%.

For `CC(C)C(=O)N1CCC(Cc2ccccc2)CC1`, the “hERG current change (%, negative = inhibition) at 10uM” value was 4.6%.

For the molecule `Cc1ccc(S(=O)(=O)N2CCN(S(=O)(=O)N3CCCCC3)CC2)c(C)c1`, the “hERG current change (%, negative = inhibition) at 10uM” value is listed as -6.97%.

For `CCc1ccc(-n2cc(-c3ccc(F)cc3)[n+]3c2SCCC3)cc1.[Br-]`, the “hERG current change (%, negative = inhibition) at 10uM” value is recorded as -71.7%.

Regarding `Cc1ccc(SC[C@H](c2ccccc2)N2CCN(CCc3ccccc3)CCC2=O)cc1`, the “hERG current change (%, negative = inhibition) at 10uM” value is -74.7%.

On to `O=C(NC1CCCC1)C(c1ccncc1)N(C(=O)c1csnn1)c1cccc(F)c1` (centres unmarked), for which the “hERG current change (%, negative = inhibition) at 10uM” value stood at 17.2%.

In the case of `CN(C)C(=O)CCC(=O)N1CCCCC1C(=O)Nc1ccc(Oc2ccccc2F)cc1` (centres unmarked), the “hERG current change (%, negative = inhibition) at 10uM” value came out at -43.9%.

As to `CCOc1ccc(NC(=O)CSc2nc3ccccc3c(=O)n2Cc2cccs2)cc1`, the “hERG current change (%, negative = inhibition) at 10uM” value is listed as 13.6%.

Consider `Cc1ccc(-c2cc(C(F)(F)F)n3nc(C(=O)NCCCn4ccnc4)cc3n2)cc1C`, for which the “hERG current change (%, negative = inhibition) at 10uM” value came to -20.6%.

As for `COC(=O)c1c(NC(=O)COC(=O)C2CCC2)sc(C)c1C`, the “hERG current change (%, negative = inhibition) at 10uM” value came to -13.4%.

Regarding `Br.CN(/N=C/c1ccncc1)C1=NCCN1`, the “hERG current change (%, negative = inhibition) at 10uM” value was 5.06%.

With `Cc1cc(N2CCN(S(=O)(=O)c3ccccc3)CC2)nc2c(C)cccc12`, the “hERG current change (%, negative = inhibition) at 10uM” value was 23.1%.

For the molecule `NC(=O)C1(NC(=O)[C@@H]2CC3(CC(c4cccc(NC(=O)[C@@H]5CCC(=O)N5)c4)=NO3)CN2C(=O)c2ccccc2)CC1` (some centres unmarked), the “hERG current change (%, negative = inhibition) at 10uM” value was 1.96%.

Regarding `O=C(c1ccccc1F)N1CCN(c2ncccn2)CC1`, the “hERG current change (%, negative = inhibition) at 10uM” value is reported as 3.24%.

For `Nc1c(-c2cccc(Cl)c2)cnn1-c1cccc([N+](=O)[O-])c1`, the “hERG current change (%, negative = inhibition) at 10uM” value is given as -41.4%.

As for `CCNCCC(CCC(C)C)c1ccc2c(c1)OCO2` (centres unmarked), the “hERG current change (%, negative = inhibition) at 10uM” value is recorded as -72%.

Turning to `COc1ccc(/C=C/C(=O)c2ccc(NC3=NCCCS3)cc2)cc1OC`, the “hERG current change (%, negative = inhibition) at 10uM” value turned out to be -37.7%.

For the molecule `CCN(CC)CCNC(=O)c1cn(CC)c2cc(N3CCN(C(=O)c4ccco4)CC3)c(F)cc2c1=O.Cl`, the “hERG current change (%, negative = inhibition) at 10uM” value is 0.131%.

For the molecule `CS(=O)(=O)c1ccc(-c2cccc(NC(=O)COc3ccc(Cl)cc3)c2)nn1`, the “hERG current change (%, negative = inhibition) at 10uM” value amounted to 6.7%.

Consider `COc1ccc(NC(=O)CN(C)C(=O)c2cn(-c3ccccc3)nc2-c2ccc(Cl)cc2)cc1`, for which the “hERG current change (%, negative = inhibition) at 10uM” value was 12.1%.

As to `CCCn1c(N2CCN(Cc3cccc(C)c3)CC2)nc2c1c(=O)[nH]c(=O)n2C`, the “hERG current change (%, negative = inhibition) at 10uM” value is -53%.

Consider `COc1ccc(-c2cc(C(=O)N3CCc4ccccc4C3)no2)cc1`, for which the “hERG current change (%, negative = inhibition) at 10uM” value was -0.668%.

For `CCc1ccc(NC(=O)C(=O)NCCN2CCN(C(=O)c3ccco3)CC2)cc1`, the “hERG current change (%, negative = inhibition) at 10uM” value is recorded as -67%.

Take `COc1cc(O)c(C(CCN2CCCCC2)c2ccc3c(c2)OCO3)c(OC)c1` (centres unmarked): the “hERG current change (%, negative = inhibition) at 10uM” value was -78.3%.

As for `Cc1cc2c(cc1C)N(Cc1ccccc1)C1=NCCCN12.Cl`, the “hERG current change (%, negative = inhibition) at 10uM” value is on record as -72.3%.

For `CCC(=O)Nc1cccc(-c2nc3ccc(C)cc3o2)c1`, the “hERG current change (%, negative = inhibition) at 10uM” value is listed as -13.4%.

For `NC(=O)COc1ccc(-n2cnnn2)cc1`, the “hERG current change (%, negative = inhibition) at 10uM” value is given as 32.4%.

`COc1ccc(NC(=O)CC(C)CC(=O)NCc2ccccc2)c(OC)c1` (centres unmarked): the “hERG current change (%, negative = inhibition) at 10uM” value was -0.642%.

As to `Cc1cccc(-c2ncc(CN3CCN(CC(C)C)C(CCO)C3)cn2)c1` (centres unmarked), the “hERG current change (%, negative = inhibition) at 10uM” value is -47.9%.

For `O=C1[C@H]2[C@@H](c3ccc(Cl)cc3)N3C(=O)N(c4cccc(Cl)c4)C(=O)[C@@]3(Cc3ccccc3)[C@H]2C(=O)N1C1CCCCC1`, the “hERG current change (%, negative = inhibition) at 10uM” value is recorded as -2.02%.

For `CC(C)C(c1nnnn1Cc1ccccc1)N1CCN(Cc2ccc3c(c2)OCO3)CC1` (centres unmarked), the “hERG current change (%, negative = inhibition) at 10uM” value was -52%.

On to `OCC1(Cc2ccc(F)cc2F)CCCN(Cc2ccc(Cl)cc2)C1` (centres unmarked), for which the “hERG current change (%, negative = inhibition) at 10uM” value is reported as -74.6%.

In the case of `Nc1nc(NC(=O)/C=C\C(=O)O)nn1-c1ccccc1`, the “hERG current change (%, negative = inhibition) at 10uM” value is 27.8%.

Regarding `C=CCC(CC=C)(C(=O)O)c1ccccc1`, the “hERG current change (%, negative = inhibition) at 10uM” value is recorded as -8.46%.

In the case of `FC(F)(F)c1cc(-c2ccc(Cl)cc2)nc2ncnn12`, the “hERG current change (%, negative = inhibition) at 10uM” value is recorded as -16.2%.

With `COc1ccccc1NC(=O)CN1CCN(CC(=O)Nc2cc(NC(C)=O)ccc2OC)CC1`, the “hERG current change (%, negative = inhibition) at 10uM” value is given as -50.3%.

As to `Cc1ccc2oc(C(=O)N(C)CCC(O)c3ccccc3)c(C)c2c1` (centres unmarked), the “hERG current change (%, negative = inhibition) at 10uM” value is 11.5%.

Turning to `Cn1c(=O)[nH]c(=O)c2c1nc(Br)n2CC(O)COc1ccccc1` (centres unmarked), the “hERG current change (%, negative = inhibition) at 10uM” value was -0.394%.

For `O=[N+]([O-])c1ccc(NCCCNS(=O)(=O)c2ccccc2)c(Cl)c1`, the “hERG current change (%, negative = inhibition) at 10uM” value is listed as -14.3%.

In the case of `COc1cc(C(=O)NCC(c2cccs2)N2CCOCC2)cc(OC)c1OC` (centres unmarked), the “hERG current change (%, negative = inhibition) at 10uM” value is given as 11.5%.

For the molecule `C/C=C(/C)C(=O)O[C@@H]1c2cc3c(c(OC)c2-c2c(cc(OC)c(OC)c2OC)[C@@H](OC(C)=O)[C@@H](C)[C@H]1C)OCO3`, the “hERG current change (%, negative = inhibition) at 10uM” value is reported as 4.78%.
